# Only some compounds are listed: those with a hit (about 10% of all), similar ones and a draw of the others.
# HP1b chromo inh: HTS for Inhibitors of HP1-beta Chromodomain Interactions with Methylated Histone Tails; Chromobox protein homolog 1 (Homo sapiens), P83916; AlphaScreen HP1-beta / biotin-H3K9me3 peptide binding; Potency, µM (highest dose often 114 µM), for the others: at the top dose activity change, negative = inhibition, usual class: inhibitors; 390,000 tested, 0.56% active; further: nearly all actives have a fitted effect of over 70% in size
#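 Compound inhibition of the preformed complex between 50 nM HP1-beta and 50 nM biotinylated H3K9me3 peptide was read by AlphaScreen. Buffer was PBS pH 7.4 with 0.01% Tween-20. Incubations ran 30 min at room temperature, with 10 ug/mL donor/acceptor beads.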
# G9a block: qHTS Assay for Inhibitors of Histone Lysine Methyltransferase G9a. Histone-lysine N-methyltransferase EHMT2 (Homo sapiens), Q96KQ7. G9a H3K9 monomethylation, AlphaScreen, 2 h. Potency, µM (titrated, usually from 102 µM), for inactives: top-dose activity, negative = inhibition, usual class: inhibitors. 350,000 tested, 8.8% active; further: on the % scale 0 is the no-effect control and ±100 the full control effect; nearly all actives have a fitted effect of over 75% in size
#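 Methyltransferase reactions run at room temperature for 2 h (20 nM enzyme, 500 nM biotin-H3K9 peptide, 20 uM SAM) after a 15 min compound preincubation; product detected by AlphaScreen beads and anti-H3K9me1 antibody.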
# BAZ2B block: qHTS Assay for Inhibitors of BAZ2B. Bromodomain adjacent to zinc finger domain protein 2B (Homo sapiens), Q9UIF8. AlphaScreen BAZ2B-H3K14Ac peptide displacement. Potency, µM (doses to about 114 µM), without a hit: at the highest dose activity change, negative = inhibition, hits mostly inhibitors. 360,000 tested, 4.4% active; further: on the % scale 0 is the no-effect control and ±100 the full control effect; nearly all actives have a fitted effect of over 60% in size
#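 AlphaScreen luminescence quantifies BAZ2B engagement of H3K14Ac peptide; the protein and biotinylated peptide are both at 50 nM final, buffer PBS pH 7.4 with 0.01% Tween-20, all steps at room temperature.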
# GLS inh: qHTS for Inhibitors of Glutaminase (GLS); AID 624170, 2012; 410,000 tested, 0.21% active; Glutaminase kidney isoform, mitochondrial (Homo sapiens), O94925; Potency, µM (top dose mostly 45.5 µM), for the others: at the top dose activity change, negative = inhibition, most hits filed as inhibitors; GLS enzymatic activity, qHTS titration; further: on the % scale 0 is the no-effect control and ±100 the full control effect
# Target sequence (O94925 whole entry, looked up, canonical isoform): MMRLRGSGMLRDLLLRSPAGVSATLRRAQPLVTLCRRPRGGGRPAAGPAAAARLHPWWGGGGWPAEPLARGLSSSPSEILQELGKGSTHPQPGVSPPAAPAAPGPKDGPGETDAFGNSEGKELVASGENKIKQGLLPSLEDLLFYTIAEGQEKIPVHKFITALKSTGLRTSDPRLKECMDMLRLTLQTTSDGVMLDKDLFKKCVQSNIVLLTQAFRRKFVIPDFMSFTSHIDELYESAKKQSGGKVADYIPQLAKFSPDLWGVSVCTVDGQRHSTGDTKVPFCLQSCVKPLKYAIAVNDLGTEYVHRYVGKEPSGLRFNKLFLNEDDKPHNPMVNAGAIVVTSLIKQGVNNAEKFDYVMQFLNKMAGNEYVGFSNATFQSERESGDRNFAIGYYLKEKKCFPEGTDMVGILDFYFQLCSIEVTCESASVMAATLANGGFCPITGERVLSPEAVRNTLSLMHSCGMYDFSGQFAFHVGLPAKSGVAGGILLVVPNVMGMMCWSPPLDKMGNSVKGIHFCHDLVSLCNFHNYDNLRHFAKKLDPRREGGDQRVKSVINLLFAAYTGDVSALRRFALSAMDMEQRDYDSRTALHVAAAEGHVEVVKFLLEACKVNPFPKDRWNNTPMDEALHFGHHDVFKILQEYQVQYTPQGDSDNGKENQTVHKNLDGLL
#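 hKGA; 45 mM KH2PO4 pH 8.2 + 0.02% Tween-20; cpd via pin tool; 1 mM Gln soln; GluOx/HRP/Amplex Red; RT 30 min; fluor. t0 & final.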
# JMJD2A Tudor: qHTS Assay for Inhibitors of JMJD2A-Tudor Domain; AlphaScreen JMJD2A-Tudor / H3K4me3 peptide binding; Potency, µM (top dose mostly 114 µM), for the others: at the top dose activity change, negative = inhibition, usual class: inhibitors; 390,000 tested, 4.4% active; further: on the % scale 0 is the no-effect control and ±100 the full control effect; nearly all actives have a fitted effect of over 50% in size
# * = called active by the depositor; i = inactive; ? = inconclusive; . = no result shown; [ ] = another dose, or the depositor's remark. The call rests on the fitted dose curve; in most records, active means well fitted curve in the direction sought with a large enough effect; inconclusive means small, poorly fitted or top-dose-only effect, or another doubt; inactive means no such curve, though single readings can be large; an effect the other way counts as inactive or inconclusive. Potency means the concentration at half of the fitted maximal effect.
SMILES,HP1b chromo inh,G9a block,BAZ2B block,GLS inh,JMJD2A Tudor
CCn1c2ccccc2n2c(=O)c(=O)n(CC(=O)N3CCN(c4ccccc4OC)CC3)nc12,.,9%,1%,.,.
O=C(c1cc(COc2ccc(F)cc2Cl)on1)N1CCC(OCc2cccnc2)CC1,37%,8%,1%,-4%,7%
COc1ccc(N2C(=O)c3cccc4cccc(c34)C2=O)cc1,40%,6%,4%,2%,-10%
O=C(c1ccc(-c2ccc([N+](=O)[O-])cc2)o1)N1CCCCCCC1,?,-4%[12.7 µM],40µM*,6%,56µM*
N#Cc1cc(-c2ccccc2)nn1-c1ccccc1,25µM*,?,?,-10%,8.9µM*
Cc1cccc(N2CSC3=C(C#N)C(c4ccc(C)o4)CC(=O)N3C2)c1 (centres undefined),.,3.5µM*,45µM*,.,.
O=C(O)CC(CC(=O)Nc1ccc(-c2ccccc2)cc1)c1ccccc1 (centres undefined),54%,-39%,-11%,-10%,10%
CN(CC(=O)Nc1ccc(N2CCOCC2)cc1)CC(=O)Nc1ccc([N+](=O)[O-])cc1Br,16%,-35%,-27%,8%,-20%
COc1ccccc1OCC(=O)N1CCN(S(=O)(=O)c2ccc(Cl)cc2)CC1,25%,45µM*,9%,1%,3%
O=C(COCc1cc(-c2ccc3c(c2)OCO3)on1)Nc1cccc(O)c1,40%,8%[59 µM],-2%,17%,-8%
COc1cc(C(=O)Nc2nnc(CC(C)(C)C)s2)c([N+](=O)[O-])cc1OC,7%,14%[59 µM],-2%,28%,-18%
COC(=O)c1ccccc1NC(=O)c1noc2c1CCC2,?,45µM*,50µM*,?,50µM*
CCCOc1ccc(/C(O)=C2\C(=O)C(=O)N(CCCN(C)C)C23C(=O)N(C)c2ccccc23)cc1 (centres undefined),.,45µM*,-38%,.,.
CCc1ccc(C2C(C#N)=C(N)SC(N)=C2C#N)s1,9%,40µM*,-14%,-17%,-33%
COc1ccc(N2CC(C(=O)Nc3nc4ccc(S(C)(=O)=O)cc4s3)CC2=O)cc1 (centres undefined),-12%,28µM*,?,-9%,-29%
COc1ccc(OC)c(C(=O)NC(CC(N)=O)c2ccc(N3CCN(c4ccccc4)CC3)c([N+](=O)[O-])c2)c1 (centres undefined),21%,?,-38%,6%,?
Cc1nn(-c2ccccc2)c2c1CC(=O)Nc1ccccc1-2,32%,.,.,-11%,-14%
CCN(CC)c1ccc(-c2nc3cnccn3c2NC2CCCC2)cc1,?,50µM*,-5%,?,79µM*
COC(=O)[C@H](Cc1ccc(O)cc1)NC(=O)Cn1ccc(NC(=O)OCc2ccccc2)nc1=O,-2%,.,.,8%,-17%
C[C@@H](O)C1NC(=O)[C@H](CCCCN)NC(=O)c2cc([N+](=O)[O-])cc(I)c2NCCC[C@@H](C(N)=O)NC1=O (some centres undefined),27%,50µM*,-32%,-1%,-25%
CC(Sc1nncn1C)C(=O)Nc1ccc2ccccc2c1 (centres undefined),18%,8.9µM*,7%,0%,-16%
CCN(C(=O)CSc1nnc(-c2ccc3c(c2)OCO3)o1)C1CCS(=O)(=O)C1 (centres undefined),14%,17%[12.7 µM],-2%,12%,-2%
CCC(Cc1ccccc1)NC(=O)Cn1ncc2c3ccccc3n(Cc3ccccc3)c2c1=O (centres undefined),30%,-1%[59 µM],1%,2%,-10%
N#CC1=C(N)Oc2cc(N)ccc2C1c1ccccc1Cl (centres undefined),25%,.,?,-9%,-19%
O=C(Nc1nccs1)c1ccc2c(c1)C(=O)N(Cc1cccnc1)C2=O,22%,.,-11%,-4%,0%
SMILES,HP1b chromo inh,G9a block,BAZ2B block,GLS inh,JMJD2A Tudor
O=C(NC(=S)NCc1ccc(F)cc1)c1ccccc1,8%,50µM*,-13%,8%,-10%
Cc1cccc(-n2nnnc2SCC(=O)Nc2ccc(N3CCN(C)CC3)cc2)c1,-3%,45µM*,?,23%,?
CCCCCCCCCCCCCCCCCCNC(=O)OCC(COP(=O)([O-])OCC[n+]1ccsc1)OC (centres undefined),.,21µM*,.,.,.
COc1cc2c(cc1OC)C(c1c(Cl)cccc1Cl)=NCC2,.,.,.,-12%,.
O=C(NC1CCSc2ccccc21)c1ccccc1F (centres undefined),45%,.,-3%,6%,-6%
O=C(CN1C(=O)C2CCCCC2C1=O)Nc1ccccc1N1CCCC1 (centres undefined),24%,?,-1%,26%,-20%
CC(C)Cc1ccc(C(C)NC(=O)c2ccc(=O)[nH]c2)cc1 (centres undefined),21%,4%,-14%,-1%,-19%
O=C(NC(c1ccc(-c2ccccc2)cc1)c1cnccn1)C1CCN(Cc2ccc(Cl)c(Cl)c2)CC1 (centres undefined),.,.,.,2%,.
CCOC(=O)N1CC=C2C(C#N)=C(N)C(C#N)(C#N)[C@H](c3ccccc3OCC)[C@H]2C1,45%,-18%[12.7 µM],-29%,-3%,-14%
Cc1ccc(-c2c[n+](CC(=O)Nc3nc(-c4ccc(F)cc4)cs3)c3n2CCC3)cc1,-18%,45µM*,-37%,8%,-31%
COc1ccc(CN2CCN(Cc3ccco3)CC2)cc1,20µM*,?,20µM*,5%,4µM*
COc1ccc(OC)c(CNc2ccc3c(c2)nc(C)n3C)c1,-10%,35µM*,-36%,-1%,-36%
C=CCNC1=C(Cl)C(=O)c2ccccc2C1=O,50µM*,40µM*,32µM*,7%,45µM*
COc1ccccc1Nc1c2c(nc3ccc(NC(=O)c4cccc(F)c4)cc13)CCCC2,-7%,?,?,1%,?
Cn1c2ccccc2c2cc(/C=N/NC(=O)c3cc(O)ccc3O)ccc21,?,40µM*,45µM*,25%,32µM*
Cc1ccc(C(=O)CC2(O)C(=O)N(C)c3ccccc32)s1 (centres undefined),47%,45µM*,-10%,-3%,3%
CCOc1cccc(OCCOCCN(C)C)c1,?,11µM*,?,10%,22µM*
COc1ccc(S(=O)(=O)N2CCC(C(=O)NCc3ccc(C)cc3)CC2)cc1,14%[57 µM],-11%,-12%,-4%,-1%
O=C(O)c1ccc(OCCCOc2ccc(C(=O)O)cc2)cc1,.,-41%[2.33 µM],.,-2%,.
CC(=O)N1CCN(c2ccc(NCc3cccs3)cc2)CC1,-32%,6.3µM*,?,28%,-20%[11.4 µM]
C#CCOCCOCCOCCNc1nc(N2CCN(C(=O)[C@H]([C@@H](C)CC)n3cc([C@@H](N)CC(C)C)nn3)CC2)nc(N2CCN(C(=O)[C@H](Cc3ccc(O)cc3)n3cc([C@@H](N)CC(C)C)nn3)CC2)n1,18%,?,50µM*,12%,?
CCC1N=C(SC)NC(C)=C1C(=O)c1ccccc1 (centres undefined),-17%,4µM*,-23%,2%,-15%
Cc1c(C(=O)N(Cc2cccc(Cl)c2)Cc2ccco2)oc2ccccc12,89%,34%[59 µM],42%,5%,28%
COC(=O)c1ccc2c(=O)n(NC(C)=O)c(=S)[nH]c2c1,?,?,50µM*,4%,3.5µM*
